Laboratory results published in ChEMBL document CHEMBL1201862, “PubChem BioAssay data set” (2004).
Among all 57,000 […] or so, about 3,400 (6%) were called active. Cut-off read from the data, not from the text of the source: active = GI50 up to about 1.1 µM and inactive = higher. A selection follows. Results with a measured potency or affinity are listed apart.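 Following 48 hours of exposure in 96-well plates, responses at five concentrations were used to interpolate endpoints linearly. Here, GI50 denotes the concentration required for 50% inhibition of growth.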

The substances below were run on UO-31 (assay: NCI tumour cell line growth inhibition, 48 h).

Row | Substance | GI50 [µM]
1 | CISPLATIN, CHEMBL11359 | 3.36
2 | [Bis(aminomethyl)dimethylsilane]tetrachloroplatinum(IV), CHEMBL2146190 | 9.93
3 | [Bis(aminomethyl)ethylmethylsilane]tetrachloroplatinum(IV), CHEMBL2146192 | 7.48
4 | [Bis(aminomethyl)tetramethylenesilane]dichloropaltinum(II), CHEMBL2146205 | 22.3
5 | [Bis(aminomethyl)dimethylsilane]dichloroplatinum (II), CHEMBL2146201 | 55.2
6 | [Bis(aminomethyl)pentamethylenesilane]tetrachloropaltinum(IV), CHEMBL2146204 | 0.731
7 | [Bis(aminomethyl)diethylsilane]tetrachloroplatinum(IV), CHEMBL2146203 | 4.43
8 | [Bis(aminomethyl)pentamethylenesilane]dichloropaltinum(II), CHEMBL2146202 | 3.21
9 | mu-(1,7-nanodiamine-N,N')bis-(cis-aminedichloroplatimum (II)), CHEMBL2146215 | 44.8
10 | cis-Bis[[(trimethylsilyl)methyl]amino]tetrachloroplatinum(IV), CHEMBL2146191 | 16.2
11 | [Bis(aminomethyl)tetramethylenesilane]tetrachloropaltinum(IV), CHEMBL2146189 | 3.73
